Screening results: PubChem BioAssay, The Scripps Research Institute Molecular Screening Center
SRC1 TRFRET art = TR-FRET artefact, counter-screen to PPARgamma/SRC-1 agonist assay | hit rate 0.34% among 99,000 | TR-FRET ratio at 8 µM | TR-FRET detection artefact counter-screen, emission ratio; stronger effect = higher value; in the data active means TR-FRET ratio above about 2300
SRC2 TRFRET art = flags TR-FRET format artefacts in PPARgamma SRC-2 recruitment agonist screen | TR-FRET artefact counter-screen; stronger effect = higher value | TR-FRET ratio at 8 µM | hit rate 0.4% among 200,000; in the data active means TR-FRET ratio above about 2000
PPARg SRC-3 ag = promotes SRC-3 coactivator recruitment by human PPARgamma | P37231 | biochemical PPARgamma/SRC-3 coactivator recruitment assay | activation, % at 8 µM | hit rate 0.26% among 200,000; in the data active means activation above about 23%;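 further: 0% = DMSO and 100% = reference agonist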
PPARg SRC-1 ag = agonists of human PPARgamma SRC-1 coactivator recruitment; P37231; PPARgamma-SRC-1 coactivator recruitment biochemical assay; activation, % at 8 µM; hit rate 0.41% among 200,000; AID 631; in the data active means activation above about 19%;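 further: 0% = DMSO and 100% = reference agonist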
PPARg SRC2 recr = PPARgamma-driven SRC-2 recruitment agonism; P37231; PPARgamma LBD-SRC-2 recruitment, biochemical; activation, % at 8 µM; hit rate 0.34% among 200,000; AID 1032;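 further: 0% = vehicle and 100% = reference agonist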
SRC3 TRFRET art = TR-FRET artefact, counter-screen to PPARgamma/SRC-3 agonist assay; PPARgamma/SRC-3 format; stronger effect = higher value; TR-FRET ratio at 8 µM; hit rate 0.39% among 99,000; in the data active means TR-FRET ratio above about 2000
PPARg SRC2 conf = human PPARgamma SRC-2 recruitment agonism, confirmation; shares compounds with PPARg SRC-3 ag; biochemical SRC-2 recruitment by PPARgamma; activation, % at 8 µM; hit rate 52% among 790; AID 1297;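 further: 0% = vehicle alone and 100% = reference agonist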
PPARg SRC1 conf = human PPARgamma SRC-1 recruitment agonism, confirmation; shares compounds with PPARg SRC-3 ag; PPARgamma–SRC-1 coactivator recruitment biochemical assay; activation, % at 8 µM; hit rate 43% among 790; in the data active means activation above about 20%;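 further: 0% = vehicle wells and 100% = reference agonist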
PPARg SRC3 conf = human PPARgamma SRC-3 recruitment agonism, confirmation; hit rate 29% among 790; AID 1301; biochemical PPARgamma-SRC-3 coactivator recruitment, agonist mode; shares compounds with PPARg SRC-3 ag; activation, % at 8 µM; in the data active means activation above about 24%;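 further: 0% = vehicle wells and 100% = reference agonist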
* = called active by the depositor; . = not tested or not shown. Shown are actives, neighbours in structure and some others; about 0.84% of the full set was active somewhere. Unless noted, no stated cut-off is given here; in the data, active means activation above about 22%; inactive means the rest.

SMILES	SRC1 TRFRET art	SRC2 TRFRET art	PPARg SRC-3 ag	PPARg SRC-1 ag	PPARg SRC2 recr	SRC3 TRFRET art	PPARg SRC2 conf	PPARg SRC1 conf	PPARg SRC3 conf
COc1ccc(OCC(=O)Nc2cccc(NC(=O)COc3ccc(OC)cc3)n2)cc1	.	1570	10	9	15	.	.	.	.
FC(F)(F)c1cc(Cl)c2nnc(C(F)(F)Cl)n2c1	1806	1643	4	4	9	1422	.	.	.
Cc1ccc(NCC(=O)N/N=C/c2cc(O)ccc2[N+](=O)[O-])cc1	1904	1638	5	4	10	1657	.	.	.
CCOC(=O)c1c(C)[nH]sc1=S	.	2727*	70*	40*	58*	.	33*	21*	25*
CCCc1cc(=O)[nH]c(SCC(=O)N(C)Cc2ccccc2)n1	.	1409	5	3	9	.	.	.	.
Nc1ccc2c(c1)Cc1cc([N+](=O)[O-])ccc1-2	1760	2054*	3	20	11	1573	.	.	.
COc1ccc2c(c1)Sc1ccccc1N2	2097	1917	13	27*	17	1823	11	14	13
CSc1nnc(-c2ccccc2SC)o1	2301	1917	14	22*	20	2050	19	12	8
Cc1cc(C)cc(CSCC(=O)N/N=C/c2ccc(OCC(=O)NCc3ccco3)cc2)c1	.	1568	25*	8	11	.	2	0	1
CCN(CC)c1ccc(C=Nc2ccccc2)c(O)c1	.	1517	10	-4	6	.	.	.	.
Nc1ccccc1-c1n[nH]c(=S)s1	3590*	3141*	43*	54*	54*	3076*	40*	31*	25*
CCn1c2c(c3cc(OCC(C)C)ccc31)CCCC2=O	.	1436	3	-4	4	.	.	.	.
O=C(COC(=O)c1cccc(S(=O)(=O)N2CCc3ccccc32)c1)Nc1ncc(Cl)cc1Cl	2003	1556	8	6	3	1463	.	.	.
O=C(Nc1ccccc1C(=O)NCC1CCCO1)c1ccc(Cl)cc1Cl (stereo not drawn)	.	1634	11	22*	-1	.	1	-1	2
CC(=O)Nc1ccc(OCC(O)CN2C(C)(C)CC(O)CC2(C)C)cc1 (stereo not drawn)	1887	1521	-1	-4	7	1485	.	.	.
N#Cc1ccc(-c2ccc3c(c2)OCO3)nc1SCC(=O)OCc1ccccc1	.	1976*	46*	40*	10	.	51*	43*	25*
COC(=O)c1ccc(NC(=O)CSc2ccccc2)cc1	1964	1612	5	2	-5	1619	.	.	.
COC(=O)c1cc2c(-c3ccccc3)c(C)c3ccccn3c-2c1C(=O)OC	.	1968	29*	17	16	.	8	14	4
C(=N\Nc1nc2ccccc2[nH]1)/c1ccc2c(c1)OCO2	2193	2021*	10	22*	5	1932	12	17	9
COc1ccc(NC(=S)NCCN2CCC(C)CC2)cc1Cl	1948	1755	-2	5	2	1407	.	.	.
CC(=O)C1=C(O)C(=O)N(c2nccs2)C1c1ccccc1 (stereo not drawn)	.	1601	16	10	27*	.	22*	16	13
CCCS(=O)(=O)N1CCN(c2cc3c(cc2[N+](=O)[O-])n(C)c(=O)n3C)CC1	1873	1673	4	9	6	1671	.	.	.
Cc1ccc(C(=O)C2=C(O)C(=O)N(CCCn3ccnc3)C2c2ccc(OC(C)C)cc2)o1 (stereo not drawn)	.	2124*	26*	14	28*	.	10	6	7
C=CCn1c(NS(=O)(=O)c2ccccc2)c(S(=O)(=O)c2ccc(C)cc2)c2nc3ccccc3nc21	1803	1450	48*	39*	24*	1561	4	7	10
COc1ccc(CC(=O)NNC(=O)COc2ccc3ccccc3c2)cc1	6123*	3867*	142*	194*	214*	4430*	256*	196*	169*
SMILES	SRC1 TRFRET art	SRC2 TRFRET art	PPARg SRC-3 ag	PPARg SRC-1 ag	PPARg SRC2 recr	SRC3 TRFRET art	PPARg SRC2 conf	PPARg SRC1 conf	PPARg SRC3 conf
Cc1cc(C)c(S(=O)(=O)NC(CC(=O)O)c2cccc([N+](=O)[O-])c2)c(C)c1 (stereo not drawn)	1707	1568	-2	0	1	1407	.	.	.
CSc1nc(N)nc(SCC(=O)C23CC4CC(CC(C4)C2)C3)c1C#N	.	1593	13	2	4	.	.	.	.
CC(C)COC(=O)CNc1n[nH]c(=S)[nH]c1=O	.	2814*	86*	52*	63*	.	78*	58*	52*
COc1ccc(CC(=O)NNC(=O)c2ccncc2)cc1	1714	1582	7	9	14	1678	.	.	.
CCN(CC)C(=O)Cn1c(=O)n(-c2ccccc2)c(=O)c2sccc21	1846	1683	6	5	-1	1559	.	.	.
NC(N)=N/N=C/c1ccc(Br)cc1	1941	1681	5	10	-1	1566	.	.	.
CC(C)CCNC(=O)CCCn1c(=O)[nH]c2ccc(Br)cc2c1=O	.	1635	10	1	8	.	.	.	.
CCOc1ccc(NS(=O)(=O)c2cc(NC(=O)c3ccc(C)cc3)ccc2Cl)cc1	1799	1328	6	-1	-1	1611	.	.	.
Cc1ccc(C(=O)OCC(=O)c2ccc[nH]2)s1	1844	1546	2	-6	-1	1557	.	.	.
CCn1c(=O)cc(SCC(=O)N2CCN(Cc3ccc4c(c3)OCO4)CC2)c2ccccc21	.	2608*	42*	45*	55*	.	27*	17	18
CNC(=S)N1N=C(c2ccc(Br)cc2)CC1c1ccc(N(C)C)cc1 (stereo not drawn)	4829*	3604*	29*	27*	20	4796*	41*	29*	26*
Cc1cc(C)nc(NS(=O)(=O)c2ccc(NC(=O)CSc3nc(-c4ccccc4)c(C#N)c(=O)[nH]3)cc2)n1	2109	2049*	11	21*	24*	2218*	14	11	11
CCCCC1NC(=S)N(C2CCCCC2)C1=O (stereo not drawn)	2068	1666	3	11	4	1620	.	.	.
COC(=O)Cc1c(C(=O)OC)nnn1-c1ccc(OC(F)(F)F)cc1	1839	1836	8	5	17	1600	.	.	.
C=CCNC(=O)C1CCN(c2ccc(S(=O)(=O)N3CCOCC3)cc2[N+](=O)[O-])CC1	1740	1746	-3	7	2	1596	.	.	.
COc1cc(CNc2ccc(N3CCCC3)cc2)cc(Cl)c1OC	1823	1390	7	-1	1	1865	.	.	.
c1ccc2[nH]c(CSc3ncnc4c3oc3ccccc34)nc2c1	.	2940*	72*	44*	71*	.	44*	30*	29*
COC(=O)c1[nH]c2ccc(Br)cc2c1NC(=O)CN1CCCc2ccccc21	.	2282*	50*	32*	42*	.	16	10	7
CCn1c(=O)cc(OCC(=O)Nc2ccc(C)cn2)c2ccccc21	.	1467	-4	-5	-1	.	.	.	.
